Assay outcomes (PubChem BioAssay)
In the library only some 3.5% were active in any assay of this set; here they are far more common.
GPR151 ag = activates the human receptor GPR151; Q8TDV0; PathHunter beta-arrestin GPR151 cells, luminescence; activation, % at 11.2 µM; 1% of 650,000 active; AID 1508602; in the data active = activation above about 4.9%;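 note: 0% = median of compound wells and 100% = cells with positive control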
Target sequence (Q8TDV0 whole entry, looked up): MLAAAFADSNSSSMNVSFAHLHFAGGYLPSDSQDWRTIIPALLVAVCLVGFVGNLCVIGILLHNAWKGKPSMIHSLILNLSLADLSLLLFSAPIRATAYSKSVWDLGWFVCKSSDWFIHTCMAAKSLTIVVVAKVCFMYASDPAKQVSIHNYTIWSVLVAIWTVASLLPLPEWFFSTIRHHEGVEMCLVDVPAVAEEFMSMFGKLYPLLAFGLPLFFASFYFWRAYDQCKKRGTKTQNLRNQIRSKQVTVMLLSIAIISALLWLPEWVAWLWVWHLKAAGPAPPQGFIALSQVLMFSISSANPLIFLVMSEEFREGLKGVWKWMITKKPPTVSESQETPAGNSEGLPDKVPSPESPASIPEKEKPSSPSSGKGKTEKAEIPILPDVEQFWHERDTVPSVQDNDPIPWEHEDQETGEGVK
MITF primary = inhibitors of human MITF | inhibition, % at 2.6 µM | 0.91% of 650,000 active | O75030 | AID 1259374 | AlphaScreen MITF homodimerization, bead proximity signal; in the data active = inhibition above about 50%;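 note: 0% = vehicle wells with protein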
FBW7 activator = activators of human E3 ligase FBW7 | AID 1259310 | 0.13% of 650,000 active | Q969H0 | AlphaScreen FBW7–phospho-cyclin E peptide binding, activator screen | normalized activity (activation), % at 26.1 µM; in the data active = normalized activity above about 1.9%;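 note: purified mutant Fbw7 with reduced substrate affinity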
TEAD-YAP block = TEAD-YAP interaction inhibition; HEK-TIYL cells, TEAD-Gal4/YAP UAS-luciferase luminescence; inhibition, % at 9.12 µM; 1.4% of 640,000 active; AID 1259422; in the data active = inhibition above about 32%;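 note: 0% = median of test compound wells and 100% = reference inhibitor wells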
Numbers without * were called inactive.

Cc1cc(C)c2nc(SCC(=O)N3CC(=O)Nc4ccccc43)c(C#N)cc2c1 was read as GPR151 ag 1, MITF primary -2, FBW7 activator 0 and TEAD-YAP block 54*.
CCC1CCCCN1CCCNC(=O)C1=C(C)C(=O)OC12CCCCC2 (stereo unspecified) was read as GPR151 ag -1, MITF primary 0, FBW7 activator 2 and TEAD-YAP block -7.
Cc1ccnc(NC(c2cccc(C)n2)c2ccc3cccnc3c2O)c1 (stereo unspecified) was read as GPR151 ag -1, MITF primary 26, FBW7 activator 0 and TEAD-YAP block 19.
`Oc1ccc(Cl)c(C(Nc2ccccn2)c2ccc3cccnc3c2O)c1` (stereo unspecified) gave GPR151 ag 1, MITF primary 6, FBW7 activator 0 and TEAD-YAP block 81*.
For O=C(Nc1ccc(F)cc1)c1cccc(Cl)c1 the results were GPR151 ag -2, MITF primary -5, FBW7 activator 0 and TEAD-YAP block -25.
Cc1cc2ncn(C(=O)c3c(-c4ccccc4)noc3C)c2cc1C was read as GPR151 ag 1, MITF primary 2, FBW7 activator 0 and TEAD-YAP block 11.
Screening COc1ccc(-c2ncnn2-c2sc3c(c2C#N)CCCCC3)cc1OC returned GPR151 ag 0, MITF primary -10, FBW7 activator 0 and TEAD-YAP block -1.
`CCOc1ccc2c(C)nc(/N=C(\N)NC(C)=O)nc2c1` gave GPR151 ag -2, MITF primary 11, FBW7 activator 1 and TEAD-YAP block -39.
`CC1=C(C(=O)OCC2CCCO2)C(c2ccccc2C)NC(=O)N1` (stereo unspecified) gave GPR151 ag 0, MITF primary 13, FBW7 activator 0 and TEAD-YAP block 5.
`O=C(Nc1cccc(Cl)c1)c1ccc(CN2CCc3ccccc3C2)cc1` gave GPR151 ag -2, MITF primary -19, FBW7 activator 0 and TEAD-YAP block 40*.
For COc1ccc(-n2c(SCC(=O)Nc3ccc([N+](=O)[O-])cc3Cl)nc3[nH]ncc3c2=O)cc1 the results were GPR151 ag 0, MITF primary 5, FBW7 activator 0 and TEAD-YAP block 32*.
`O=c1[nH]c(CCl)nc2sc(-c3ccccc3)cc12` gave GPR151 ag -2, MITF primary 5, FBW7 activator 0 and TEAD-YAP block 33*.
COc1ccc(Nc2nc(C)c3ccccc3n2)cc1 was read as GPR151 ag 1, MITF primary 3, FBW7 activator 0 and TEAD-YAP block -51.
For COc1cccc(NC(=O)CSC2=C(C#N)C(c3cccs3)CC(=O)N2)c1 (stereo unspecified) the results were GPR151 ag 1, MITF primary -11, FBW7 activator 0 and TEAD-YAP block 40*.
For CN(CCc1ccccn1)Cc1cccc2ccccc12 the results were GPR151 ag -1, MITF primary -2, FBW7 activator 0 and TEAD-YAP block 14.
N#C/C(=C\c1cccc(Cl)c1)c1nc(-c2ccc(Br)cc2)cs1 was read as GPR151 ag 0, MITF primary -11, FBW7 activator 0 and TEAD-YAP block 0.
O=C(Nc1ccc(S(=O)(=O)NCc2cccnc2)cc1)c1ccccc1Cl was read as GPR151 ag 1, MITF primary 3, FBW7 activator 0 and TEAD-YAP block 28.
`COc1ccc(Cl)cc1NC(=O)/C=C/c1ccc(C)o1` gave GPR151 ag -1, MITF primary -3, FBW7 activator 0 and TEAD-YAP block -8.
Screening C=CCN1/C(=C/c2cccc[n+]2C)Sc2ccccc21 returned GPR151 ag 2, MITF primary 5, FBW7 activator 0 and TEAD-YAP block 77*.
Fc1ccc(Cn2cccc2C2=NCCO2)cc1 was read as GPR151 ag -1, MITF primary 2, FBW7 activator 0 and TEAD-YAP block 10.
For COCCNC(=O)c1cc(C)nn1-c1ccccc1 the results were GPR151 ag 2, MITF primary 1, FBW7 activator 0 and TEAD-YAP block 5.
CCN1C(=O)N(CC)C2NC(=S)NNC21 (stereo unspecified) was read as GPR151 ag 2, MITF primary 7, FBW7 activator 0 and TEAD-YAP block 82*.
COc1ccc(C2CC(=O)C3=C(C2)NC(C)=C(C(=O)OC(C)C)C3c2ccccc2F)cc1OC (stereo unspecified) was read as GPR151 ag 0, MITF primary 11, FBW7 activator 0 and TEAD-YAP block 43*.
COc1ccc(Cl)cc1NC1=C(Cl)C(=O)N(c2ccc(C)cc2)C1=O was read as GPR151 ag 1, MITF primary -5, FBW7 activator 0 and TEAD-YAP block 45*.
`COc1ccccc1C1(NC(=O)CCn2cccn2)CCCC1` gave GPR151 ag 2, MITF primary 15, FBW7 activator 0 and TEAD-YAP block 5.
`COc1cccc(CN2CCC(C(=O)N3CCc4ccccc4C3)CC2)c1O` gave GPR151 ag 1, MITF primary 51*, FBW7 activator 1 and TEAD-YAP block 1.
For O=C(O)c1cc(Br)cc2c1N[C@@H](c1ccc(F)cc1)[C@H]1CC=C[C@@H]21 the results were GPR151 ag -1, MITF primary 79*, FBW7 activator 0 and TEAD-YAP block -3.
`COc1ccc2nc(C3C(=O)c4ccccc4C3=O)ccc2c1` gave GPR151 ag -3, MITF primary 14, FBW7 activator 0 and TEAD-YAP block 83*.
CCC(=O)N(/C=C1\Sc2ccccc2C1=O)c1ccc(C)cc1 was read as GPR151 ag -3, MITF primary 6, FBW7 activator 0 and TEAD-YAP block 53*.
Screening Clc1ccccc1CCNc1ncnc2ccccc12 returned GPR151 ag 0, MITF primary 11, FBW7 activator 0 and TEAD-YAP block 35*.
`c1ccc(-n2cnc3c(NC4CC4)nc(N4CCN(c5ccccn5)CC4)nc32)cc1` gave GPR151 ag -1, MITF primary 16, FBW7 activator 0 and TEAD-YAP block 37*.
For Cc1ccc(N2C(N)=C(C#N)C(c3cc(Br)cs3)C3=C2CCCC3=O)cc1 (stereo unspecified) the results were GPR151 ag 1, MITF primary 3, FBW7 activator 0 and TEAD-YAP block 34*.
For Cc1cc(-c2cccc3[nH]c(C(F)(F)F)nc23)nn1C(=O)c1cccnc1 the results were GPR151 ag 3, MITF primary -1, FBW7 activator 0 and TEAD-YAP block 63*.
For CC(C)OC(=O)c1ccc(NC(=O)COc2ccccc2Br)cc1 the results were GPR151 ag -1, MITF primary 6, FBW7 activator 0 and TEAD-YAP block 13.
